A short description of the assay: NCI Yeast Anticancer Drug Screen. Data for the bub3 strain (AID 167). The note with it: S. cerevisiae bub3 mutant strain, active compounds read high. As to the method:
Growth inhibition of yeast strains with defined genetic alterations is measured as a screen for potential anti-cancer activity. Selected strains with alterations in DNA damage repair or cell cycle control were exposed to compounds and growth inhibition was measured relative to vehicle treated controls. The strain used in this assay is bub3

[1] abbreviates: at 5.0 µM (retest, dose inferred, filed as 0.5).
Where [2] appears, read: at 50.0 µM (retest, dose inferred, filed as 5.0).

This is part of a sample that, as a whole, favours compounds with a hit. Of some 79,000 tested, about 15% had one in any assay. Unmarked numbers belong to inactive results. Calls of active or inactive are those of the source. Rule as the data show it: active = growth inhibition above about 70%; inactive = the rest.

Take `CC1=C/C(=C(/c2ccc(O)c(C)c2)c2ccccc2C(=O)O)C=CC1=O`: the growth inhibition under setting [1] is -8%, the growth inhibition under setting [2] is 99% (active) and the growth inhibition (at 50.0 µM) was 99.2% (active).
In the same order, the values of `CC(=O)OC(OC(C)=O)c1ccc([N+](=O)[O-])o1` are -20%, -87% and 99.5% (active).
In the same order, the values of `O=C(CBr)c1cccc(OC(=O)c2ccccc2)c1` are 99% (active), 99% (active) and 56.2%.
Regarding `COc1ccc(OC)c2c1C=CC(Br)=CC2`, the growth inhibition is 19% under setting [1], 19% under setting [2] and 40.8% (at 50.0 µM).
For the molecule `C/C(=N/NC(=O)C[n+]1ccccc1)C(CN(CC(C)C)CC(C)C)C(=O)Nc1ccc(C)cc1C` (configuration not stated), the growth inhibition by setting is: under setting [1], 12%; under setting [2], 12%; (at 50.0 µM) 58%.
As for `Oc1ccc(C2CCc3ccccc32)cc1` (configuration not stated), the growth inhibition runs as follows: under setting [1], -28%; under setting [2], 94% (active); (at 50.0 µM) 99.5% (active).
For `CCCC[NH-].CCCC[NH-].[I][Pt+2][I]`, the growth inhibition reads like this: under setting [1], 56%; under setting [2], 68%; (at 50.0 µM) 49.4%.
Regarding `CC1(C)OC2C(CO)OC(n3ncc(=S)[nH]c3=O)C2O1` (configuration not stated), the growth inhibition reads like this: under setting [1], 6%; under setting [2], 15%; (at 50.0 µM) 71% (active).
On the same counts, the results for `N#Cc1c([N+](=O)[O-])cc(C(F)(F)F)cc1[N+](=O)[O-]` are 92% (active), 100% (active) and 99% (active).
Consider `Cc1ccc(/C=C2\CCCC(CN(C)C)C2=O)cc1` (configuration not stated), for which the growth inhibition was -31% under setting [1], 99% (active) under setting [2] and 49.3% (at 50.0 µM).
As for `O=[N+]([O-])c1ccc(C2=Nn3c(nnc3-c3ccc(Cl)cc3)SC2)o1`, the growth inhibition by setting is: under setting [1], 12%; under setting [2], 93% (active); (at 50.0 µM) 55.9%.
Turning to `O=C(Nc1ccccc1)O/N=C1/CCCC/C1=C\c1ccccc1`, the growth inhibition runs as follows: under setting [1], 54%; under setting [2], 87% (active); (at 50.0 µM) 81.6% (active).
Turning to `O=C(Nc1ccc(Cl)cc1)OCCOCCOC(=O)Nc1ccc(Cl)cc1`, the growth inhibition was -7% under setting [1], 97% (active) under setting [2] and 98.7% (active) (at 50.0 µM).
In the same order, the values of `O=C1c2ccccc2C(=O)c2c(OCCOCCO)cccc21` are -6%, 17% and 37.6%.
